Source: ChEMBL document CHEMBL1157539, “Thousands of chemical starting points for antimalarial lead identification” (Nature, 2010)
Over roughly 13,000 compounds, “IFI” has its median near 4; the highest 2% begin near 17. The entries come from a sample that favours the highest values as a whole.

assay: GSK_TCMDC: Inhibition Frequency Index (IFI). The number of non-kinase HTS assays where a compound showed > 50 % inhibition, expressed as a percentage of the number of such assays in which the compound was tested; type: functional

| SMILES | IFI [%] |
| --- | --- |
| CCCCCCCN(CCCCCCC)CCCC(=O)Nc1ccnc2ccc(OC)cc12 | 7.87 |
| NC1=NC2(CCCCC2)N(OCCCCCCC2CCCCC2)C(N)=N1 | 27.6 |
| COc1cc(F)c2nccc([C@@H](O)CN3CCC(NCc4cc5c(cc4F)OCCO5)CC3)c2c1 | 1.59 |
| CN(C)c1ccc(CN2CCC(NC(=O)c3ccc(-c4cccc(F)c4)s3)CC2)cc1 | 10.5 |
| O=C(Nc1ccc([N+](=O)[O-])cc1)Nc1cc(C(F)(F)F)ccc1F | 8.62 |
| N#Cc1cccc(C(=O)Nc2cccc(-c3ccc(C(=O)Nc4cccnc4)cc3)c2)c1 | 7.46 |
| COc1cccc(CCc2ccc(O)c3c2C[C@H]2C[C@H]4[C@H](N(C)C)C(O)=C(C(N)=O)C(=O)[C@@]4(O)C(O)=C2C3=O)c1 | 8.41 |
| FC(F)(F)c1ccc2[nH]c(-c3ccc(-c4cccc(CNCc5ccccc5)c4)cc3)nc2c1 | 12.5 |
| Cc1ccc(NC(=O)c2cc(S(=O)(=O)NC(C)(C)C)ccc2C)nc1 | 0 |
| CCc1c(CCNCCCCCCNCCc2ccc(OC)c(OC)c2CC)ccc(OC)c1OC | 6.47 |
| O=C(Nc1ccc(Cl)cc1)c1cc(Cl)cc2nc(C(F)(F)F)[nH]c12 | 27.1 |
| Cc1ccc(Nc2nc(C)cc(NC3CC3)n2)cc1 | 4.62 |
| CC1CCN(Cc2cccc(C(=O)NCc3ccc(F)c(-c4cccc(CN5CCN[C@@H](C)C5)c4)c3)c2)CC1 | 5.04 |
| CN(C)CCN(C)Cc1ccc(-c2ccc3c(Nc4ccc(F)cc4Cl)ccnc3c2)o1 | 9.86 |
| N#Cc1ccc(NC(=O)Nc2ccc(OC(F)(F)F)cc2)cc1 | 20.5 |
| Cc1cccc2nc(-c3ccc(-c4ccc(CN5CC(C)OC(C)C5)cc4)cc3)[nH]c12 (configuration not stated) | 6.94 |
| O=C(Nc1ccc([N+](=O)[O-])cc1O)Nc1ccccc1Oc1ccccc1 | 17 |
| Cc1cccc(NC(=O)Nc2cccc(-c3ccc(-c4nc5cc(C(F)(F)F)ccc5[nH]4)cc3)c2)c1 | 6.45 |
| CC1(C)N=C(NC(=O)Nc2ccc([N+](=O)[O-])cc2)N=C(N)N1OCc1cccc2ccccc12 | 1.46 |

| SMILES | IFI [%] |
| --- | --- |
| CN(C)CCNCc1cccc(-c2ccc3c(Nc4cc(O)c(Cl)cc4F)ccnc3c2)c1 | 3.68 |
| COc1cccc(Nc2nccc(-c3c(-c4cccc(NC(=O)c5c(F)cccc5F)c4)nn4ccccc34)n2)c1 | 4.39 |
| COc1ccc(-c2cc(C(=O)N[C@@H](CC3CCCCC3)C(=O)NCCN3CCCC3)ccc2O)cc1 | 3.45 |
| CC(C)C(=O)NC(c1ccc(N(C)C)cc1)c1cc(Cl)c2cccnc2c1O (configuration not stated) | 5.38 |
| COc1cc2nc(N3CCC(CNC(=O)c4ccc(-c5ccc(C#N)cc5C)cc4)CC3)nc(N)c2cc1OC | 6.31 |
| CN1CCN(CCCN(Cc2ccc(-c3ccc(CNCCc4ccccc4)cc3)cc2)C(=O)c2cccs2)CC1 | 9.03 |
| Fc1ccc2[nH]c(-c3cccc(-c4ccc(CN5CCN(c6ccncc6)CC5)cc4)c3)nc2c1 | 5.63 |
| CCCN(Cc1ccc(C)cc1)Cc1cc(=O)c2cc(Cl)ccc2[nH]1 | 9.09 |
| CCOC(=O)C(CO)NC(=O)c1ccc([N+](=O)[O-])o1 (configuration not stated) | 1.41 |
| O=C(Nc1ccc(CN2CCOCC2)cc1)c1ccc(-c2ccc(Cl)cc2)o1 | 2.78 |
| Cc1ccc(-n2c(Sc3ncnc4sccc34)nnc2N2CCCC2)cc1 | 6.06 |
| CN(CCCCN)Cc1ccc(-c2ccc(Cl)cc2)cc1 | 4.44 |
| CC(C)c1ccc(CN2CCC(NC(=O)c3ccc(-c4cccc(F)c4)s3)CC2)cc1 | 17.2 |
| COc1c(CNCCCCCCNCc2c(OC)c(OC)c3ccccc3c2OC)c(OC)c2ccccc2c1OC | 21.3 |
| Cc1nnsc1C(=O)Nc1cccc(-c2cccc(-c3nc4cc(F)ccc4[nH]3)c2)c1 | 6.42 |
| Nc1nc(N)c2c(ccc3c2ccn3Cc2ccc(Cl)cc2)n1 | 13.2 |
| CN(C)c1ccc(-c2ccc(C(=O)NC3CCN(Cc4cccc(C(F)(F)F)c4)CC3)s2)cc1 | 11.1 |
| CC(C)CCNC(=O)C1Cc2c([nH]c3ccc(Br)cc23)C2(CCN(Cc3ccccc3)CC2)N1 (configuration not stated) | 7.04 |
| CSc1ccc2ccccc2c1CNCCCCCCNCc1c(SC)ccc2ccccc12 | 12.3 |

| SMILES | IFI [%] |
| --- | --- |
| CN1CCN(CCc2ccc3nc(-c4csc(Cc5cc(Cl)ccc5OCc5ccccc5)n4)[nH]c3c2)CC1 | 10.2 |
| O=C(Nc1ccc(Cl)cc1)c1cccc2nc(C(F)(F)F)[nH]c12 | 21.3 |
| CCN1CCC(N(Cc2ccc(-c3ccc(C(F)(F)F)cc3)cc2)C(=O)Cn2c(SCc3ccc(F)cc3)nc(=O)c3c2CCC3)CC1 | 12.5 |
| CC(C)NCc1ccc(-c2ccc(NC(=O)c3cccc(C#N)c3)cc2)cc1 | 8.16 |
| O=[N+]([O-])c1ccc(/C=N/O)nc1 | 23.4 |
| CN(C)c1ccc(CN2CCC(NC(=O)c3ccc(-c4ccc(N(C)C)cc4)s3)CC2)cc1 | 15.5 |
| CC(C)c1ccc(CN2CCC(CNC(=O)c3cc(-c4cccc(F)c4)cs3)C2)cc1 (configuration not stated) | 14.3 |
| O=C(NC1CCN(Cc2ccc3c(c2)OCCO3)CC1)c1ccc(-c2cccc(Cl)c2)s1 | 15.2 |
| N#Cc1ccc(N2CCN(Cc3ccc(-c4ccc(-c5nc6cc(C(F)(F)F)ccc6[nH]5)cc4)cc3)CC2)nc1 | 3.96 |
| CNc1ccc(CNCc2cccc(-c3ccc(-c4nc5cc(C(F)(F)F)ccc5[nH]4)cc3)c2)cc1 | 18.8 |
| Cc1ccc2nc(N/C(N)=N/C(=O)NC3CCCCC3)nc(C)c2c1 | 3.42 |
| Cc1ccc(NC(=O)Nc2ccc(Cl)cc2)cc1-c1cccc(C(=O)Nc2ccc(F)cc2)c1 | 15.9 |
| O=C(Nc1ccc(C(F)(F)F)cc1)c1cc(Cl)cc2nc(C(F)(F)F)[nH]c12 | 23.4 |
| CCCCOc1cc(CNCCCCCCNCc2cc(OCCCC)cc3ccccc23)c2ccccc2c1 | 12.5 |
| c1ccc(Oc2ccc(Nc3ccnc(Nc4ccc(CN5CCOCC5)cc4)n3)cc2)cc1 | 20.2 |
| CCCCCCCNc1cc(C)nc2ccc(OC)cc12 | 7.3 |
| CNCc1cccc2nc(-c3ccc(Cc4cc(Cl)ccc4OCC(C)C)o3)[nH]c12 | 16.7 |
| Cc1nnc2sc(-c3cccc(NC(=O)c4ccc(N5CCCCC5)c([N+](=O)[O-])c4)c3)nn12 | 1.47 |
| CC(C)Cc1cn(-c2nc(-c3nc4ccccc4[nH]3)cs2)c2cc(Cl)ccc12 | 1.18 |
